# Reference: the supplement of paper PMC6555819
# Columns and labels:
# Experiment in all cases: PBM binding z-score (relative to random genomic background probes); higher = stronger binding; sequences stand for … in GC…GCGATTGACAGCGTAGAATGAAGG
# [1] = tested on: FXR:RXRa (NR concentration 270 nM, RXRa partner concentration 90 nM)
# How it was run: (§1)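 Binding z-scores take random background probes as their reference. They come from custom Agilent 4×180K protein-binding microarrays incubated 1 h with ligand-free nuclear receptor dimers, with antibodies against each partner (one per run) detecting binding. Scanned fluorescence was regression-normalized.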
# [2] = tested on: LXRa:RXRa (NR concentration 270 nM, RXRa partner concentration 90 nM)
# How it was run: as §1
# [3] = tested on: LXRa homodimer (NR concentration 270 nM)
# How it was run: as §1
# [4] = tested on: LXRb:RXRa (NR concentration 270 nM, RXRa partner concentration 90 nM)
# How it was run: as §1
# [5] = tested on: LXRb homodimer (NR concentration 270 nM)
# How it was run: as §1
# [6] = tested on: PPARa:RXRa (NR concentration 270 nM, RXRa partner concentration 90 nM)
# How it was run: as §1
# [7] = tested on: PPARg:RXRa (NR concentration 180 nM, RXRa partner concentration 90 nM)
# How it was run: as §1
# [8] = tested on: PPARg:RXRa 270nM:90nM, anti-RXR (NR concentration 270 nM, RXRa partner concentration 90 nM)
# How it was run: as §1
# [9] = tested on: PPARg:RXRa 30nM:10nM, anti-RXR (NR concentration 30 nM, RXRa partner concentration 10 nM)
# How it was run: as §1
# [10] = tested on: PPARg:RXRa 90nM:30nM, anti-RXR (NR concentration 90 nM, RXRa partner concentration 30 nM)
# How it was run: as §1
# [11] = tested on: PPARg:RXRa DBDmut IVT, anti-RXR (DBD mutation: RXRa K156A/R161A, NR concentration 270 nM, RXRa partner concentration 90 nM)
# How it was run: as §1
# [12] = tested on: PPARg:RXRa IVT, anti-PPARg (NR concentration 270 nM, RXRa partner concentration 90 nM)
# How it was run: as §1
# [13] = tested on: PPARg DBDmut:RXRa IVT, anti-PPARg (DBD mutation: PPARg1 K132A/R137A, NR concentration 270 nM, RXRa partner concentration 90 nM)
# How it was run: as §1
# [14] = tested on: PPARg DBDmut IVT, anti-PPARg (DBD mutation: PPARg1 K132A/R137A, NR concentration 270 nM)
# How it was run: as §1
# [15] = tested on: PPARg homodimer (NR concentration 180 nM)
# How it was run: as §1
# [16] = tested on: PXR:RXRa (NR concentration 270 nM, RXRa partner concentration 90 nM)
# How it was run: as §1
# [17] = tested on: PXR homodimer (NR concentration 270 nM)
# How it was run: as §1
# [18] = tested on: RARa:RXR (NR concentration 270 nM, RXRa partner concentration 90 nM)
# How it was run: as §1
# [19] = tested on: RARa homodimer (NR concentration 270 nM)
# How it was run: as §1
# [20] = tested on: RARb:RXRa (NR concentration 270 nM, RXRa partner concentration 90 nM)
# How it was run: as §1
Sequence,PBM binding z-score [1],PBM binding z-score [2],PBM binding z-score [3],PBM binding z-score [4],PBM binding z-score [5],PBM binding z-score [6],PBM binding z-score [7],PBM binding z-score [8],PBM binding z-score [9],PBM binding z-score [10],PBM binding z-score [11],PBM binding z-score [12],PBM binding z-score [13],PBM binding z-score [14],PBM binding z-score [15],PBM binding z-score [16],PBM binding z-score [17],PBM binding z-score [18],PBM binding z-score [19],PBM binding z-score [20]
TCGGGTAGGTTACCAATGGGGCATTCAGCTTTCT,0.661,1.91,0.192,1.61,0.113,1.22,0.0871,1.31,1.96,1.63,1.78,1.82,0.338,-0.222,0.725,0.647,-0.198,0.735,0.0772,1.41
ATATGTAGGTTAAGGGTCTTTCAGGTTGGTTCGC,1.3,1.7,0.812,1.77,0.832,4.62,8.46,8.05,6.71,8.67,7.78,7.16,1.06,1.67,2.46,1.45,1.1,1.64,1.86,1.55
ATCTCTAGGTAAAAGTACAGTGAATCCCGAGGAT,0.212,0.0141,0.0637,-0.267,0.728,0.877,1.98,3.02,1.49,3.07,1.64,1.67,1.14,1.43,0.118,-0.149,0.313,-0.057,1.08,0.298
ACTAGTTGGTCAGCTGAGCTCACACACAATTCGG,-0.29,-0.363,-0.563,-0.541,-0.142,-0.497,0.575,-0.784,-0.476,-0.673,0.771,0.632,0.319,0.574,-0.1,-0.455,-0.49,-0.357,-0.333,0.363
TCTATTAGTTGAAGGGAAACCGACGAGTCCGTTT,0.681,0.912,0.189,0.65,0.644,0.587,-0.183,2.13,4.34,3.16,2.49,-0.0119,0.417,1.24,1.32,0.508,0.678,0.362,1.42,0.377
CCGACTGGGGGAAGGTTACCATAACGCACAGCCA,0.719,1.05,0.199,2.11,2.85,1.71,1.63,2.33,0.95,1.37,0.717,2.1,0.867,1.69,0.69,0.63,0.357,0.802,0.511,1
TCCTGTAGATCAACAGGAGGTTAAGAAAGATCGA,-0.0851,1.1,0.0543,0.973,-0.977,1.28,-0.00253,1.25,2.01,1.49,0.771,0.245,-0.0559,0.308,0.0427,0.654,-0.17,1.02,-0.715,0.535
CTTAGCAGGCCAGGGTCACTCAAGCATTTCGCTT,2.22,1.69,-0.276,2.19,-0.331,3.33,0.864,1.93,-0.113,1.06,1.45,1.72,-0.582,-0.865,0.785,2.67,-0.227,3.2,-0.241,2.81
CGTCAAAGCTCAAGGTAACGTAACAGAAAGCAGC,-0.214,-0.485,-0.372,-0.335,-0.863,-0.0672,0.521,-0.193,0.0179,0.133,0.0198,-0.221,-1.47,-0.249,-0.421,-0.257,-0.303,0.0827,-0.0827,-0.0501
CCTAGTTGGTCAGGGTCACACACGCTATAGGTAC,3.57,3.05,0.771,3.33,0.27,4.17,3.28,3.51,1.5,2.6,1.32,2.77,0.391,0.0582,2.15,3.91,1.38,4.76,1.57,3.43
TATACAGGGTCACAGGCCAGAGTACGAATGTCGA,7.56,5.94,2.06,4.84,2.2,6.06,8.05,6.76,3.77,5.75,2.88,5.43,2.95,3.73,3.45,4.32,0.522,5.21,1.31,4.8
GATACAGCGTCAAGGCCAGAGTACGCGTATTGAT,-0.565,-0.762,-0.347,-0.832,-0.969,-0.514,0.602,-0.494,-0.309,-0.649,-0.697,-0.358,-0.853,-0.941,-0.474,-0.434,-0.406,-0.6,-0.441,0.0727
GCTGCTAGGTCAACTGATGGTCCGCTAAAGCTCG,3.85,2.46,0.00165,1.92,-0.00733,3.41,2.32,2.97,0.463,1.97,4.62,3.92,-0.331,-0.853,0.857,0.939,-0.584,2.05,-0.897,4.04
CGTCAAAGTTCAACTAAGGTAGCGTAAAGCACGC,6.83,6.17,3.78,4.01,1.98,4.8,4.84,5.37,1.94,4.03,0.387,1.51,-0.0827,0.743,3.4,5.03,4.13,3.8,2.16,5.15
CATACAGGGTCAGATAGGCCAGAGTAGGGACGGC,4.34,3.14,0.146,2.31,0.65,4.26,3.15,2.6,0.58,1.71,0.492,2.13,1.29,1.07,2.72,2.05,0.241,2.94,0.209,3.55
AGTCAAAGTTCAGGACGAGTTAACGTAAAGCACG,3.79,3.99,1.02,1.9,0.173,3.38,4.32,4.63,2.21,4.17,-0.151,1.53,0.0233,0.458,1.18,3.59,1.43,2.4,1.1,4.21
CCGAGTAGGTTATGGGGCATTGAGGCAACGGTGA,0.345,0.579,-0.265,0.437,-0.0283,2.09,3.48,4.63,2.18,4.57,3.23,3.52,-0.234,0.034,1.19,-0.0257,0.241,0.37,0.756,0.976
CAGCCAAGGTCAGGGCCAGTATAGGAGGAACGTT,5.13,3.08,-0.277,2.25,-0.506,4.22,2.73,2.77,0.584,1.61,1.56,2.1,-0.336,-0.871,2.33,2.13,0.199,3.09,0.299,4.73
ACTCGGAGGACAAAGGTCATAGCTACGCCAGTGA,6.1,5.52,4.19,4.73,0.856,6.18,8.47,7.15,6.46,8.09,1.2,4.45,0.463,0.599,3.32,5.22,0.775,5.76,1.36,4.83
AGTCTAAGTTCAGGACGAGGTAACGTAAAGCACG,1.61,1.56,0.288,0.821,-0.194,1.82,0.831,0.749,0.345,0.385,-0.507,0.167,0.154,0.579,1.1,2.21,1.18,1.79,0.351,2.95
CGTCCACGGTCAGCAGGTCAGTGAAAGCGACGTG,0.822,0.439,-0.291,-0.097,-0.966,1.08,0.155,0.415,-0.695,-0.328,0.719,0.748,-0.923,-1.32,0.382,0.0662,-0.459,0.943,-0.66,3.25
CAAACTAGGTCGAAGGTCAAAGTCGAGCCAACCA,5.22,4.73,2.22,4.63,0.602,6.98,12.4,10.2,10.9,12.7,6.36,7.65,2.75,1.51,3.56,4.98,1.03,6.95,1.29,4.16
ATCTCTAGGTAAGACTCAGCTCAGTGAAGAACGC,0.197,0.324,0.483,-0.157,0.984,-0.198,0.0541,-0.171,0.317,0.109,1.68,1.02,0.287,1.14,0.51,-0.0635,0.232,-0.0237,0.868,-0.0169
TCATATAGGTAAACAGTTGAAAGTCCGTAAGTTA,1.56,1.2,0.508,1.15,0.267,1.76,1.53,2.91,3.95,3.49,4.45,3.32,1.41,0.905,1.35,1.03,0.634,1.35,1.47,0.681
CCGAGTAGGTCATGGGGCATTCAGGCAACGGTGA,4.82,3.04,0.422,2.42,-0.503,4.92,8.14,7.29,6.6,7.69,5.78,6.73,0.331,-0.486,2.5,2.15,-0.103,3.58,0.815,3.78
TTACCAAGGTGAGTTGAGGTCGTTGATCCAACTC,1.28,2.03,-0.25,1.39,-0.831,2.06,0.352,0.682,0.292,0.637,0.767,1.95,-0.517,-0.489,0.402,4.83,0.689,2.24,-0.309,1.54
TCTAGCAGGCCAGATGGTCACTCAAGAGGTACGG,-1.05,-0.551,-0.782,-1.05,-1.42,-0.0486,0.594,0.971,1.81,1.28,0.614,-0.0638,-0.764,-0.948,-0.88,-0.46,-0.899,-0.205,-1.39,0.242
CGTCCAAGATCATAGGAGGTCAGTGAAGACAGAT,1.56,2.77,1.2,2.26,0.134,2.69,0.898,0.559,0.251,0.198,0.389,1.23,0.673,0.577,1.4,2.93,0.844,2.62,0.513,2.25
